# Results taken from PubChem BioAssay AID1159580 (chemical genetic matrix, 2015).
# The whole screen tested about 5,500 compounds, of which about 2,000 (36%) were called active. Not shown: some 18% with an inconclusive outcome. The list shows a part of the results. A number with no mark means an inactive call. No stated cut-off is given here; in the data, active means normalized growth mostly below about 0.91 (no sharp cut-off); inconclusive means no clear call, values can overlap the other calls; inactive means mostly above about 0.92.
# Assay: chemical genetic growth profiling, strain panel (AID 1159580);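 further: tested at 20 µM; growth read once vehicle control cultures reached saturation at 30 °C; 1 = growth at the plate median or of vehicle wells; lower values mean less growth of the strain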
# Settings: growth OD
smiles,measurement,setting,value
C=C(C)[C@H]1CC=C(C(=O)O)CC1,normalized growth,"S. cerevisiae deletion strains, locus YKL068W, active compounds read low",0.858 (active)
same,normalized growth,"S. cerevisiae deletion strains, locus YKL085W, strain MDH1 (second series), active compounds read low",0.84 (active)
same,normalized growth,"S. cerevisiae deletion strains, locus YKL085W, strain MDH1, active compounds read low",0.84 (active)
same,normalized growth,"S. cerevisiae deletion strains, locus YKL160W, strain elf1, active compounds read low",0.969
same,normalized growth,"S. cerevisiae deletion strains, locus YKL190W, strain CNB1, active compounds read low",1.01
same,normalized growth,"S. cerevisiae deletion strains, locus YKR001C, strain vps1, active compounds read low",0.858 (active)
same,normalized growth,"S. cerevisiae deletion strains, locus YKR026C, strain gcn3, active compounds read low",0.98
same,normalized growth,"S. cerevisiae deletion strains, locus YKR091W, strain srl3, active compounds read low",0.995
same,normalized growth,"S. cerevisiae deletion strains, locus YLL001W, strain dnm1, active compounds read low",0.944
same,normalized growth,"S. cerevisiae deletion strains, locus YLL026W, active compounds read low",0.97
same,normalized growth,"S. cerevisiae deletion strains, locus YLL041C, strain sdh2, active compounds read low",0.998
same,normalized growth,"S. cerevisiae deletion strains, locus YLR027C, strain aat2, active compounds read low",0.933
same,normalized growth,"S. cerevisiae deletion strains, locus YLR039C, strain RIC1, active compounds read low",0.971
same,normalized growth,"S. cerevisiae deletion strains, locus YLR058C, strain SHM2, active compounds read low",0.996
same,normalized growth,"S. cerevisiae deletion strains, locus YLR102C, strain apc9, active compounds read low",0.966
same,normalized growth,"S. cerevisiae deletion strains, locus YLR113W, strain HOG1, active compounds read low",0.658 (active)
same,normalized growth,"S. cerevisiae deletion strains, locus YLR221C, strain rsa3, active compounds read low",0.907
same,normalized growth,"S. cerevisiae deletion strains, locus YLR258W, strain gsy2, active compounds read low",0.982
same,normalized growth,"S. cerevisiae deletion strains, locus YLR262C, strain YPT6 (second series), active compounds read low",0.979
same,normalized growth,"S. cerevisiae deletion strains, locus YLR262C, strain YPT6, active compounds read low",0.977
same,normalized growth,"S. cerevisiae deletion strains, locus YLR268W, strain sec22, active compounds read low",0.948
same,normalized growth,"S. cerevisiae deletion strains, locus YLR320W, strain mms22, active compounds read low",0.962
same,normalized growth,"S. cerevisiae deletion strains, locus YLR330W, strain CHS5, active compounds read low",0.99
same,normalized growth,"S. cerevisiae deletion strains, locus YLR342W, strain FKS1 (second series), active compounds read low",0.852
same,normalized growth,"S. cerevisiae deletion strains, locus YLR342W, strain FKS1, active compounds read low",0.976
same,normalized growth,"S. cerevisiae deletion strains, locus YLR357W, strain rsc2, active compounds read low",0.932
same,normalized growth,"S. cerevisiae deletion strains, locus YLR370C, strain arc18, active compounds read low",0.989
same,normalized growth,"S. cerevisiae deletion strains, locus YLR371W, strain rom2, active compounds read low",0.949
same,normalized growth,"S. cerevisiae deletion strains, locus YLR384C, strain iki3, active compounds read low",0.986
same,normalized growth,"S. cerevisiae deletion strains, locus YLR418C, strain cdc73, active compounds read low",0.982
same,normalized growth,"S. cerevisiae deletion strains, locus YML016C, strain PPZ1, active compounds read low",1.02
same,normalized growth,"S. cerevisiae deletion strains, locus YML032C, strain rad52, active compounds read low",0.919
same,normalized growth,"S. cerevisiae deletion strains, locus YML120C, strain ndi1, active compounds read low",0.986
same,normalized growth,"S. cerevisiae deletion strains, locus YML124C, strain tub3, active compounds read low",0.964
same,normalized growth,"S. cerevisiae deletion strains, locus YMR058W, strain fet3, active compounds read low",0.96
same,normalized growth,"S. cerevisiae deletion strains, locus YMR078C, strain ctf18, active compounds read low",0.956
same,normalized growth,"S. cerevisiae deletion strains, locus YMR125W, strain sto1, active compounds read low",1.03
same,normalized growth,"S. cerevisiae deletion strains, locus YMR129W, active compounds read low",0.991
same,normalized growth,"S. cerevisiae deletion strains, locus YMR205C, strain PFK2, active compounds read low",1.02
same,normalized growth,"S. cerevisiae deletion strains, locus YMR223W, strain ubp8, active compounds read low",0.917
same,normalized growth,"S. cerevisiae deletion strains, locus YMR231W, strain pep5, active compounds read low",0.988
same,normalized growth,"S. cerevisiae deletion strains, locus YMR263W, strain SAP30, active compounds read low",0.952
same,normalized growth,"S. cerevisiae deletion strains, locus YMR307W, strain GAS1, active compounds read low",0.821
same,normalized growth,"S. cerevisiae deletion strains, locus YNL067W, strain RPL9B, active compounds read low",0.908
same,normalized growth,"S. cerevisiae deletion strains, locus YNL071W, strain lat1, active compounds read low",0.991
same,normalized growth,"S. cerevisiae deletion strains, locus YNL128W, strain TEP1, active compounds read low",0.996
same,normalized growth,"S. cerevisiae deletion strains, locus YNL153C, strain GIM3, active compounds read low",0.924
same,normalized growth,"S. cerevisiae deletion strains, locus YNL183C, strain NPR1, active compounds read low",0.743 (active)
same,normalized growth,"S. cerevisiae deletion strains, locus YNL209W, strain ssb2, active compounds read low",0.992
same,normalized growth,"S. cerevisiae deletion strains, locus YNL233W, strain BNI4, active compounds read low",0.955
same,normalized growth,"S. cerevisiae deletion strains, locus YNL248C, strain rpa49, active compounds read low",0.803 (active)
same,normalized growth,"S. cerevisiae deletion strains, locus YNL250W, strain rad50, active compounds read low",0.852 (active)
same,normalized growth,"S. cerevisiae deletion strains, locus YNL271C, strain bni1, active compounds read low",0.876 (active)
same,normalized growth,"S. cerevisiae deletion strains, locus YNL298W, strain CLA4, active compounds read low",0.814 (active)
same,normalized growth,"S. cerevisiae deletion strains, locus YNL307C, strain MCK1, active compounds read low",0.912
same,normalized growth,"S. cerevisiae deletion strains, locus YNL322C, strain KRE1 (second series), active compounds read low",0.912
same,normalized growth,"S. cerevisiae deletion strains, locus YNL322C, strain KRE1, active compounds read low",1
same,normalized growth,"S. cerevisiae deletion strains, locus YNR049C, strain mso1, active compounds read low",0.971
same,normalized growth,"S. cerevisiae deletion strains, locus YNR052C, strain pop2, active compounds read low",0.921
same,normalized growth,"S. cerevisiae deletion strains, locus YOL006C, strain TOP1, active compounds read low",0.97
same,normalized growth,"S. cerevisiae deletion strains, locus YOL012C, strain htz1",1.09
same,normalized growth,"S. cerevisiae deletion strains, locus YOL147C, strain pex11, active compounds read low",0.976
same,normalized growth,"S. cerevisiae deletion strains, locus YOR001W, strain rrp6, active compounds read low",0.894
same,normalized growth,"S. cerevisiae deletion strains, locus YOR061W, strain CKA2, active compounds read low",0.971
same,normalized growth,"S. cerevisiae deletion strains, locus YOR069W, strain VPS5, active compounds read low",1
same,normalized growth,"S. cerevisiae deletion strains, locus YOR070C, strain gyp1, active compounds read low",0.963
same,normalized growth,"S. cerevisiae deletion strains, locus YOR080W, strain dia2, active compounds read low",0.971
same,normalized growth,"S. cerevisiae deletion strains, locus YOR083W, strain WHI5, active compounds read low",0.934
same,normalized growth,"S. cerevisiae deletion strains, locus YOR106W, strain vam3, active compounds read low",0.967
same,normalized growth,"S. cerevisiae deletion strains, locus YOR136W, strain idh2, active compounds read low",0.966
same,normalized growth,"S. cerevisiae deletion strains, locus YOR144C, strain elg1, active compounds read low",0.946
same,normalized growth,"S. cerevisiae deletion strains, locus YOR184W, strain ser1, active compounds read low",0.862 (active)
same,normalized growth,"S. cerevisiae deletion strains, locus YOR231W, strain MKK1, active compounds read low",0.761 (active)
same,normalized growth,"S. cerevisiae deletion strains, locus YOR265W, strain rbl2, active compounds read low",1.01
same,normalized growth,"S. cerevisiae deletion strains, locus YOR270C, strain vph1, active compounds read low",0.959
same,normalized growth,"S. cerevisiae deletion strains, locus YOR290C, strain snf2, active compounds read low",0.95
same,normalized growth,"S. cerevisiae deletion strains, locus YOR316C, strain cot1, active compounds read low",0.978
same,normalized growth,"S. cerevisiae deletion strains, locus YPL051W, strain arl3, active compounds read low",0.964
same,normalized growth,"S. cerevisiae deletion strains, locus YPL078C, strain atp4, active compounds read low",0.959
same,normalized growth,"S. cerevisiae deletion strains, locus YPL106C, strain sse1, active compounds read low",0.967
same,normalized growth,"S. cerevisiae deletion strains, locus YPL240C, strain hsp82, active compounds read low",0.989
same,normalized growth,"S. cerevisiae deletion strains, locus YPL241C, strain CIN2, active compounds read low",1.01
same,normalized growth,"S. cerevisiae deletion strains, locus YPL256C, strain CLN2, active compounds read low",0.71 (active)
same,normalized growth,"S. cerevisiae deletion strains, locus YPR119W, strain clb2, active compounds read low",0.981
same,normalized growth,"S. cerevisiae deletion strains, locus YPR141C, strain kar3, active compounds read low",0.751 (active)
same,normalized growth,"S. cerevisiae deletion strains, locus YPR163C, strain tif3, active compounds read low",0.911 (active)
same,normalized growth,"S. cerevisiae deletion strains, locus YPR167C, strain met16, active compounds read low",0.929
same,normalized growth,"S. cerevisiae deletion strains, strain wtn01, active compounds read low",0.904
same,normalized growth,"S. cerevisiae strains, strain wild type, active compounds read low",0.999
